# High-throughput results deposited in PubChem by The Scripps Research Institute Molecular Screening Center.
# The list is not random: actives were taken first. Their share in the collection is about 4.1%.
# hgDAF12 agonist = agonists of H. glycines DAF-12 nuclear receptor | HEK293 GAL4-hgDAF12 UAS-luciferase reporter, agonist luminescence; normalized to butyrate control | 1.8% of 370,000 active | activation, % at 6.8 µM;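 active means activation above a cutoff set at the mean of all screened compounds plus 3 SD, cut at about 10% in these data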;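 further: 0% = DMSO wells and 100% = sodium butyrate wells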
# ssDAF-12 act = S. stercoralis DAF-12 activation, primary screen; HEK293 ssDAF-12/GRIP1 lit1-tk-luc reporter, luminescence; % of 3 µM dafachronic acid response; activation, % at 6.8 µM; 1% of 370,000 active; AID 652126;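 active means activation above the mean over all tested compounds plus 3 SD, cut at about 0.9% in these data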;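 further: 0% = DMSO-only wells and 100% = 3 µM delta7-dafachronic acid wells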
# DAX1 inh-1 = blocks DAX1 repression of SF-1 activated StAR promoter | HEK293T StAR-luciferase reporter, SF-1/DAX-1 repression relief | inhibition, % at 6.8 µM | 1.1% of 370,000 active | AID 652010;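 active means inhibition above the mean over all tested compounds plus 3 SD, cut at about 3.6% in these data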;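 further: 0% = DAX-1 cells with DMSO and 100% = cells lacking DAX-1 with DMSO; higher inhibition means more luminescence from relief of DAX-1 repression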
# hcDAF12 agonist = activates DAF-12 receptor from parasite H. contortus; HEK293 hcDAF-12 lit1-tk-luc reporter, luminescence; 0% DMSO, 100% Δ7-dafachronic acid; activation, % at 6.8 µM; 1.4% of 370,000 active;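 active means activation above the mean of all tested compounds plus 3 SD, cut at about 5.5% in these data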;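 further: 100% = response to 3 µM Δ7-dafachronic acid high control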
# DAX1 inh-2 = inhibits human nuclear receptor DAX1. inhibition, % at 6.75 µM. AID 504766. HEK293 Gal4-DAX1 luciferase reporter, luminescence. 0.99% of 340,000 active;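 active means inhibition above the mean over all tested compounds plus 3 SD, cut at about 4.2% in these data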;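 further: 0% = DAX1-transfected cells with DMSO and 100% = empty-vector control cells with DMSO; inhibition shows as a rise in luminescence from relieved DAX1 repression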
# Target sequence (P51843 207-470 limits assumed): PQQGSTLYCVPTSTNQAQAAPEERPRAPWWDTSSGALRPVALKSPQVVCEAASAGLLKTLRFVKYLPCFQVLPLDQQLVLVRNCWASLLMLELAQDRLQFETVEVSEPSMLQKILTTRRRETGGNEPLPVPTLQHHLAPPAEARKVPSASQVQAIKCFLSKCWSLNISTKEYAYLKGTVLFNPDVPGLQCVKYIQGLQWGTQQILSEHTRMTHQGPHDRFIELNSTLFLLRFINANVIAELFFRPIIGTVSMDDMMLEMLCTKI
# * marks the source's active call; other numbers are inactive results; . = no result shown.
SMILES,hgDAF12 agonist,ssDAF-12 act,DAX1 inh-1,hcDAF12 agonist,DAX1 inh-2
COc1ccc2c(c1)NC(=O)CC(c1ccccc1)=N2,6,-2,0,-1,1
CCOc1ccc(NS(=O)(=O)c2cc(NC(=O)CCC(=O)c3cccs3)ccc2Cl)cc1,-3,-2,0,-4,5.8*
c1ccc(-c2noc(C34CC5CC(CC(C5)C3)C4)n2)nc1,7,0.9*,1,6.3*,2
COc1ccc(CCNC(C)=O)cc1,-1,-1,0,3,1
O=c1cccccc1NN=C1CCCCC1,11*,0,2,3,5.8*
CCc1ccccc1C1C(=O)c2ccccc2C1=O,2,-1,1,-1,-1
Cc1ccccc1OCc1nc2ccccc2n1C,11*,0,2,4,2
O=C(NCc1ccccn1)Nc1ccc(Br)cc1Cl,6,-1,5.2*,1,2
O=S(=O)(NCC(c1ccco1)N1CCc2ccccc2C1)c1ccc(Br)cc1 (centres undefined),2,-1,3.7*,-1,0
Cc1ccc(Oc2ccc(NC(=O)CCC(=O)OCC(=O)c3cccs3)cc2)cc1C,5,-2,-1,1,4.5*
CC(C)N1CCN(Cc2cccc(-c3ccco3)c2)CC1CCO (centres undefined),5,0,0,0,0
CCOC(=O)C1CCCN(C(=O)/C=C/c2ccc(Cl)cc2)C1 (centres undefined),-1,-1,0,-1,0
CCCc1nc2c3ccccc3ccn2c1CC(C)(C)C,0,0,0,2,.
CCC(CO)Nc1cccc2c1S(=O)(=O)N(Cc1cn(Cc3ccc(C(F)(F)F)cc3)nn1)Cc1ccccc1O2 (centres undefined),-4,-2,-1,-2,.
Cc1cc2nc(-c3ccc(SCC(=O)Nc4ccc(S(=O)(=O)N5CCCC5)cc4)nc3)[nH]c2cc1C,10,0,3.7*,4,0
O=C(NC(=S)NCc1ccccc1)c1ccc(Br)o1,1,-1,0,1,1
CCOC(=O)N1CCN(C(=S)NC(C)(C)C)CC1,2,-1,1,-1,5.2*
Cc1cccc(NC(=O)[C@@H]2CCCN2C2=NS(=O)(=O)c3ccccc32)c1C,4,-1,-1,0,4.4*
O=C(NCCN1C(=O)C2C3C=CC(C3)C2C1=O)c1cc(Cl)cc(Cl)c1 (centres undefined),-1,-1,0,-2,.
Oc1c(/C=N/c2ccccn2)sc2ccccc12,3,1,1,4,4.7*
CC(N)c1csc(Nc2nncc3ccccc23)n1 (centres undefined),4,-1,0,3,.
CCN(CC)c1ccc(NC(=O)CSc2nc3ccccc3c(=O)n2-c2ccc(C)cc2)cc1,3,-1,-2,-3,.
O=C(NCCCN1CCc2ccccc2C1)C1CCN(S(=O)(=O)N2CCC3(CC2)OCCO3)CC1,-1,-1,0,-1,1
Cc1ccc(Nc2nc(COC(=O)C3CC3)cs2)cc1,11*,-1,2,2,0
COc1ccc(CC2(CO)CCN(Cc3cnn(-c4ccccc4OC)c3)CC2)cc1,-4,-2,0,-3,5.8*
SMILES,hgDAF12 agonist,ssDAF-12 act,DAX1 inh-1,hcDAF12 agonist,DAX1 inh-2
Cc1ccc(OCC(=O)Nc2ccc(C)c(F)c2)c([N+](=O)[O-])n1,7,0,3.7*,1,2
CNC(=O)CSc1nnc(-c2cccnc2)n1-c1ccc(C)cc1,0,0,-1,-2,4.4*
Cc1cc2c(c(C)c1CCO)C(=O)[C@H](C)C2,2,-1,1,-1,4.7*
CCc1cc2c(nc1CC)CCCN2S(=O)(=O)c1ccccc1C,-3,0,-1,-3,.
CC(OC(=O)c1ccc(Cl)nc1)C(=O)NC1(C#N)CCCCC1 (centres undefined),1,-1,-1,-1,4.5*
O=C(NCc1ccccc1)Nc1ccccc1C(=O)N1CCCC1,-2,-1,1,2,.
CC(=O)c1ccc(NC(=O)Nc2cccc(Cl)c2)cc1,13*,1,3,3,2
COc1cc(C(=O)Nc2ccc3ccccc3c2)cc(OC)c1OC,5,-1,-1,1,.
Cc1cccc(C)c1NC(=O)Cn1nnc(-c2ccncc2)n1,1,-2,0,-2,.
O=C(c1cnc2nc3ccccc3n2c1)c1cc(F)ccc1O,7,0,3,5.6*,0
Cc1cc(NCCCN2CCOCC2)n2nc(C)c(-c3ccccc3)c2n1,0,-1,0,-1,0
Cc1ccc(NC(=O)Nc2cccs2)cc1,11*,0,1,5,0
COc1cc(NS(=O)(=O)c2ccc(NC(=S)NC(=O)c3ccco3)cc2)nc(OC)n1,1,-1,0,0,4.7*
O=C(Nc1c(F)c(F)c(F)c(F)c1F)OC[C@@H]1CSCCS(=O)(=O)N1,2,0,3.6*,-1,.
CCn1c2ccccc2c2cc(NC(=O)CSc3nnc(-c4ccccc4)n3Cc3ccco3)ccc21,-4,-1,-1,0,.
O=C(COc1ccccc1)Nc1cc(Cl)ccc1Cl,7,0,1,5.9*,4.6*
Cc1cc(NC(=S)NC(=O)/C=C/c2ccc(S(=O)(=O)N3CCOCC3)cc2)ccc1Br,-2,3.9*,0,1,1
O=C(CSc1nnc(-c2ccncc2)o1)Nc1ccccc1Cl,5,-1,1,0,0
O=C(N/N=C/c1ccc([N+](=O)[O-])o1)c1cc2ccccc2o1,-12,-3,-5,-5,-5
O=C(COc1ccc(Cl)cc1Cl)c1ccc[nH]1,7,-1,0,0,8.0*
CCC(c1nc2ccccc2[nH]1)N(C(=O)Cc1cc(OC)cc(OC)c1)c1ccc(N2CCOCC2)cc1 (centres undefined),3,-1,-2,-1,.
Cc1occc1C(=O)N/N=C/C=C/c1ccccc1,8,0,4,1,4
Cc1ccnc(NC(=O)CNC(=O)Cc2cccc3ccccc23)c1,9,1.3*,3,2,3
COc1ccc(-c2nnc(-c3cccs3)o2)cc1OC,12*,0,3,1,1
C[C@H](O)[C@@H]1CN2CCc3c([nH]c4ccccc34)[C@@H]2C[C@@H]1N(C)CC1CCCCC1,3,-1,0,-1,.
COc1cccc2cc(C(=O)OCC(=O)N3CC(C)OC(C)C3)c(=O)oc12 (centres undefined),10,-1,3,5.7*,5.5*
CN(C)C(=S)c1ccc(N(C)C)cc1,-2,-2,0,-2,0
